Inconclusive results are not listed. Activity calls are given as the source filed them.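 Rule for the calls: active = viability at or below 27.92% in each of two runs, the all-compound median minus 4 SD; inconclusive = no clear call, values can overlap the other calls; inactive = the rest.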

The assay is described as follows: viability of PTEN-null HCT116 cells – cell-based, HCT116 clonal line, CellTiter-Glo, pilot screen (AID 824).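 Note: 0% = 20 µM Hyamine control and 100% = vehicle cell control.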 The conditions noted are these: HCT116 PTEN-deleted viability, 60 h, at 10 µM, active compounds read low. In general terms: In ATP-based viability assays light output follows the ATP content of the culture.
In the case of `COC(=O)c1ccsc1NC(=O)c1ccc(Cl)s1`, the viability (in general, a read-out of living cells in per cent, often relative to untreated cells) is 87.9% (inactive).
Under `COC(=O)C1C(=O)c2c([nH]c(C(=O)OC3CCCCC3)c2C)CC1C` (stereo not given) stands 104% (inactive); under `Cc1cc(-c2nnco2)c(C)n1-c1ccc(F)cc1`, 85.3% (inactive).
In the case of `O=C1CCCCC(=O)N(c2ccccc2)c2ccccc21`, the viability was 95.6% (inactive).
On to `CCOC(=O)N1CCN(C(=O)Cn2ncc3c2-c2ccccc2OC3)CC1`, for which the viability is 95.9% (inactive).
Under `COCc1cc(C)nc2sc3c(=O)n(Cc4ccco4)nnc3c12` stands 90.7% (inactive).
Take `O=C1c2ccccc2C(=O)N1CCCc1nc2ccccc2c(=O)n1Cc1ccco1`: the viability is 93.5% (inactive).
As for `CS(=O)(=O)c1ccc2nc(NC(=O)C3CCCCC3)sc2c1`, the viability is 77.3% (inactive).
Turning to `CC(=O)Oc1cccc(N2C(=O)C3CC=C(Cl)CC3C2=O)c1` (stereo not given), the viability was 87.9% (inactive).
Take `Cc1cccc(-n2ncc3c(N4CCC(C)CC4)ncnc32)c1`: the viability is 82.9% (inactive).
Take `CCOc1ccc(C2c3c(oc4ccccc4c3=O)C(=O)N2c2ccc(C)cn2)cc1OC` (stereo not given): the viability was 83.7% (inactive).
`COc1ccc(N2C(=O)C(CC(=O)O)S/C2=C\C(C)=O)cc1` (stereo not given): the viability is 99.4% (inactive).
To `Cn1c(Cn2c(=O)sc3ccccc32)nnc1SCC(=O)NCc1ccccc1` belongs 102% (inactive); to `O=C(CCNS(=O)(=O)c1cccc2nonc12)NCc1cccs1`, 89.1% (inactive); to `O=C(CN(Cc1ccc(F)cc1)S(=O)(=O)c1ccccc1)N1CCCCC1`, 89.8% (inactive).
Consider `O=C1C2C(c3ccccc3)C=CC(c3ccccc3)C2C(=O)N1CCO` (stereo not given), for which the viability is 95.3% (inactive).
Consider `COC(=O)c1cn(NC(=O)c2ccc3c(c2)OCO3)c(=O)c2ccccc12`, for which the viability was 97.3% (inactive).
In the case of `CCCCS(=O)CC(CS(=O)CCCC)OC(=O)c1ccccc1` (stereo not given), the viability was 96.1% (inactive).
Consider `Cc1ccc(-n2c3c(cc(C(=O)N4CCN(C)CC4)c2=O)C(=O)CC(C)(C)C3)cc1`, for which the viability was 96.6% (inactive).
For the compound `CC(C)CCn1c(SCC(N)=O)nc2c1c(=O)n(C)c(=O)n2C`, the viability was 102% (inactive).
`CCOc1ccc(C(=O)NCc2ccncc2)cc1OCC`: the viability was 90% (inactive).
Consider `COc1cc(OC)nc(NC(=O)C(C)C)n1`, for which the viability was 97.3% (inactive).
`COc1ccc(NC(=O)c2c(NC(=O)CNCc3ccco3)sc3c2CCC3)c(OC)c1`: the viability was 79.2% (inactive).
Take `CC(=O)Nc1ccc(S(=O)(=O)N2CCN(c3ccc(C)c(Cl)c3)CC2)cc1`: the viability is 85.4% (inactive).
To `Cn1c(Cn2c(=O)sc3ccccc32)nnc1SCC(=O)NCCc1ccccc1` belongs 105% (inactive).
As to `CCOCCn1c(COc2ccccc2)nc2ccccc21`, the viability was 81.9% (inactive).
Turning to `COc1ccc(COC(=O)C2=C(C)NC(=O)NC2c2ccc(O)c(OC)c2)cc1` (stereo not given), the viability is 89.2% (inactive).
For the compound `CCCOc1ccc(C2c3c(oc4cc(C)c(C)cc4c3=O)C(=O)N2CCCN2CCOCC2)cc1` (stereo not given), the viability was 89% (inactive).
Regarding `CCCCOC(=O)Nc1ccc(S(=O)(=O)Nc2cc(C)nc(C)n2)cc1`, the viability is 91.6% (inactive).
As to `O=S(=O)(NCCO)c1cccc2cccnc12`, the viability was 85.4% (inactive).
Turning to `CC(C)(C)C1(C)OC(C(N)=O)C(C(N)=O)O1` (stereo not given), the viability was 95.7% (inactive).
Consider `COc1ccc(-c2cn3c(C)c(C(=O)N4CCN(c5ccccc5)CC4)sc3n2)cc1`, for which the viability was 95.6% (inactive).
Take `Cc1ccccc1OCC(O)Cn1c(NCCN(C)C)nc2c1c(=O)n(C)c(=O)n2C` (stereo not given): the viability is 99.4% (inactive).
On to `CCNc1nc(NCC)nc(-n2nc(C)cc2C)n1`, for which the viability is 103% (inactive).
Consider `Cc1nc2scc(-c3cccs3)c2c(=O)o1`, for which the viability is 98.7% (inactive).
`CC1COC2C(O1)N(S(C)(=O)=O)CCN2S(C)(=O)=O` (stereo not given): the viability is 101% (inactive).
As to `O=C(NCCN1C(=O)C2C3C=CC(C3)C2C1=O)NCc1ccccc1` (stereo not given), the viability was 99.8% (inactive).
To `COC(=O)Cn1c(CCC(=O)O)ccc1-c1ccccc1` belongs 103% (inactive); to `COC(=O)C1C2C=CC3(CN(c4ccc(Cl)c(F)c4)C(=O)C13)O2` (stereo not given), 91.8% (inactive).
In the case of `Cc1cnn(-c2ccc3nnc(-c4ccc(Br)cc4)n3n2)c1`, the viability is 84.1% (inactive).

For the origin of these results see PubChem BioAssay.
